Reference: PubChem BioAssay AID1159580 (chemical genetic matrix, 2015)
Where “and” joins values, the source holds several entries; their conditions need not be identical. Equal values may be shown once. Among all 5,500 compounds or so, about 2,000 (36%) were called active. Inconclusive results (about 18%) are left out. No stated cut-off is given here; in the data, active means normalized growth mostly below about 0.91 (no sharp cut-off); inconclusive means no clear call, values can overlap the other calls; inactive means mostly above about 0.92. Some of the results follow.

Test: chemical genetic growth profiling, strain panel (AID 1159580);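 further: tested at 20 µM; growth read once vehicle control cultures reached saturation at 30 °C; 1 = growth at the plate median or of vehicle wells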
Details: S. cerevisiae deletion strains, growth OD

Measured: normalized growth

Nc1ncnc2c1ncn2C1C[C@H](O)[C@@H](CO)O1 (some centres not stated)
active: locus YLR113W, strain HOG1, stronger effect = lower value 0.845
inactive: locus YAL013W, strain DEP1, stronger effect = lower value 0.998 | locus YAL021C, strain ccr4, stronger effect = lower value 1.03 | locus YAL026C, strain drs2, stronger effect = lower value 1.02 | locus YAL030W, strain snc1, stronger effect = lower value 1.01 | locus YBL061C, strain skt5, stronger effect = lower value 1.01 | locus YBR009C, strain hhf1, stronger effect = lower value 1.02 | locus YBR021W, strain FUR4, stronger effect = lower value 1.02 | locus YBR023C, strain chs3, stronger effect = lower value 1 | locus YBR171W, strain sec66, stronger effect = lower value 1.03 | locus YBR229C, strain ROT2, stronger effect = lower value 0.962 | locus YBR231C, strain swc5, stronger effect = lower value 1.01 | locus YBR279W, strain paf1, stronger effect = lower value 1.01 | locus YCL011C, strain gbp2, stronger effect = lower value 1.02 | locus YCL016C, strain dcc1, stronger effect = lower value 1.01 | locus YCL029C, strain bik1, stronger effect = lower value 0.998 | locus YCL061C, strain MRC1, stronger effect = lower value 1.02 | locus YCL069W, strain vba3, stronger effect = lower value 1.01 | locus YCR088W, strain abp1, stronger effect = lower value 1.01 | locus YDL005C, strain med2, stronger effect = lower value 1.02 | locus YDL035C, strain GPR1, stronger effect = lower value 0.99 | locus YDL040C, strain nat1, stronger effect = lower value 1.01 | locus YDL074C, strain BRE1, stronger effect = lower value 1.01 | locus YDL101C, strain DUN1, stronger effect = lower value 0.99 | locus YDL185W, strain tfp1, stronger effect = lower value 0.986 | locus YDL192W, strain arf1, stronger effect = lower value 1 | locus YDR001C, strain nth1, stronger effect = lower value 1.01 | locus YDR069C, strain doa4, stronger effect = lower value 1.02 | locus YDR101C, strain arx1, stronger effect = lower value 1.04 | locus YDR137W, strain rgp1, stronger effect = lower value 1.02 | locus YDR159W, strain sac3, stronger effect = lower value 1.03 | locus YDR162C, strain NBP2, stronger effect = lower value 0.984 | locus YDR195W, strain ref2 0.994 | locus YDR297W, strain sur2, stronger effect = lower value 1.01 | locus YDR318W, strain mcm21, stronger effect = lower value 0.968 | locus YDR334W, strain swr1, stronger effect = lower value 1.01 | locus YDR335W, strain msn5, stronger effect = lower value 1 | locus YDR388W, stronger effect = lower value 0.993 | locus YDR392W, strain spt3, stronger effect = lower value 1.01 | locus YDR502C, strain sam2, stronger effect = lower value 0.991 | locus YEL003W, strain gim4, stronger effect = lower value 1.02 | locus YEL037C, strain rad23, stronger effect = lower value 1 | locus YEL061C, strain CIN8 (second series), stronger effect = lower value 1.02 | locus YEL061C, strain CIN8, stronger effect = lower value 1 | locus YER015W, strain faa2, stronger effect = lower value 1.01 | locus YER016W, strain bim1, stronger effect = lower value 1.02 | locus YER110C, stronger effect = lower value 0.993 | locus YER111C, strain swi4, stronger effect = lower value 1.02 | locus YER155C, strain BEM2 (second series), stronger effect = lower value 1.03 | locus YER155C, strain BEM2, stronger effect = lower value 0.998 | locus YER167W, strain BCK2, stronger effect = lower value 0.996 | locus YFR010W, strain ubp6, stronger effect = lower value 1.01 | locus YGL078C, strain dbp3, stronger effect = lower value 0.997 | locus YGL086W, strain mad1, stronger effect = lower value 1.06 | locus YGL167C, strain pmr1, stronger effect = lower value 1.02 | locus YGL173C, strain kem1, stronger effect = lower value 1.02 | locus YGL227W, strain vid30, stronger effect = lower value 1.01 | locus YGL240W, strain doc1, stronger effect = lower value 1.02 | locus YGL248W, strain PDE1, stronger effect = lower value 0.981 | locus YGL253W, strain hxk2, stronger effect = lower value 1.02 | locus YGR135W, strain pre9, stronger effect = lower value 0.98 | locus YGR252W, strain gcn5, stronger effect = lower value 0.953 | locus YHR013C, strain ard1, stronger effect = lower value 1.01 | locus YHR027C, strain rpn1, stronger effect = lower value 1 | locus YHR079C, strain IRE1 (second series), stronger effect = lower value 0.99 | locus YHR079C, strain IRE1, stronger effect = lower value 0.872 | locus YHR094C, strain hxt1, stronger effect = lower value 0.987 | locus YHR129C, strain ARP1, stronger effect = lower value 0.989 | locus YHR142W, strain chs7, stronger effect = lower value 1.02 | locus YHR200W, strain rpn10, stronger effect = lower value 0.987 | locus YIL066C, strain RNR3, stronger effect = lower value 0.986 | locus YIL073C, strain SPO22, stronger effect = lower value 0.994 | locus YIL125W, strain kgd1, stronger effect = lower value 0.994 | locus YIR030C, strain dcg1, stronger effect = lower value 0.991 | locus YJL092W, strain hpr5, stronger effect = lower value 1.01 | locus YJL095W, strain BCK1 (second series), stronger effect = lower value 1.01 | locus YJL095W, strain BCK1, stronger effect = lower value 0.989 and 0.886 | locus YJL115W, strain asf1, stronger effect = lower value 1.01 | locus YJL129C, strain trk1, stronger effect = lower value 1.03 | locus YJL134W, strain LCB3, stronger effect = lower value 0.996 | locus YJL154C, strain vps35, stronger effect = lower value 1.02 | locus YJL164C, strain tpk1, stronger effect = lower value 1.01 | locus YJL166W, strain qcr8, stronger effect = lower value 1.03 | locus YJL168C, strain set2, stronger effect = lower value 0.995 | locus YJL187C, strain SWE1 (second series), stronger effect = lower value 0.99 | locus YJL187C, strain SWE1, stronger effect = lower value 1.01 | locus YJR043C, strain POL32, stronger effect = lower value 0.996 | locus YJR066W, strain TOR1, stronger effect = lower value 0.853 | locus YKL009W, strain mrt4, stronger effect = lower value 0.987 | locus YKL068W, stronger effect = lower value 0.991 | locus YKL085W, strain MDH1 (second series), stronger effect = lower value 0.997 | locus YKL085W, strain MDH1, stronger effect = lower value 0.997 | locus YKL160W, strain elf1, stronger effect = lower value 1.01 | locus YKL190W, strain CNB1, stronger effect = lower value 0.993 | locus YKR001C, strain vps1, stronger effect = lower value 1.01 | locus YKR026C, strain gcn3, stronger effect = lower value 1.02 | locus YKR091W, strain srl3, stronger effect = lower value 1.01 | locus YLL001W, strain dnm1, stronger effect = lower value 1.02 | locus YLL026W, stronger effect = lower value 1.01 | locus YLL041C, strain sdh2, stronger effect = lower value 1.02 | locus YLR027C, strain aat2, stronger effect = lower value 1.02 | locus YLR039C, strain RIC1, stronger effect = lower value 1.04 | locus YLR058C, strain SHM2, stronger effect = lower value 0.985 | locus YLR102C, strain apc9, stronger effect = lower value 0.999 | locus YLR221C, strain rsa3, stronger effect = lower value 1.01 | locus YLR258W, strain gsy2, stronger effect = lower value 1.01 | locus YLR262C, strain YPT6 (second series), stronger effect = lower value 0.998 | locus YLR262C, strain YPT6, stronger effect = lower value 1.04 | locus YLR268W, strain sec22, stronger effect = lower value 1.04 | locus YLR320W, strain mms22, stronger effect = lower value 1.03 | locus YLR330W, strain CHS5, stronger effect = lower value 0.994 | locus YLR342W, strain FKS1 (second series), stronger effect = lower value 1.02 | locus YLR342W, strain FKS1, stronger effect = lower value 1.03 | locus YLR357W, strain rsc2, stronger effect = lower value 1.01 | locus YLR370C, strain arc18, stronger effect = lower value 1.02 | locus YLR371W, strain rom2, stronger effect = lower value 0.98 | locus YLR384C, strain iki3, stronger effect = lower value 1.01 | locus YLR418C, strain cdc73, stronger effect = lower value 0.966 | locus YML016C, strain PPZ1, stronger effect = lower value 0.997 | locus YML032C, strain rad52, stronger effect = lower value 0.966 | locus YML120C, strain ndi1, stronger effect = lower value 1.01 | locus YML124C, strain tub3, stronger effect = lower value 0.99 | locus YMR058W, strain fet3, stronger effect = lower value 1.02 | locus YMR078C, strain ctf18, stronger effect = lower value 0.993 | locus YMR125W, strain sto1, stronger effect = lower value 1.01 | locus YMR129W, stronger effect = lower value 1.01 | locus YMR205C, strain PFK2, stronger effect = lower value 1.05 | locus YMR223W, strain ubp8, stronger effect = lower value 0.986 | locus YMR231W, strain pep5, stronger effect = lower value 0.991 | locus YMR307W, strain GAS1, stronger effect = lower value 0.988 | locus YNL067W, strain RPL9B, stronger effect = lower value 0.995 | locus YNL071W, strain lat1, stronger effect = lower value 1.02 | locus YNL153C, strain GIM3, stronger effect = lower value 0.987 | locus YNL183C, strain NPR1, stronger effect = lower value 0.855 | locus YNL209W, strain ssb2, stronger effect = lower value 1.01 | locus YNL233W, strain BNI4, stronger effect = lower value 1 | locus YNL248C, strain rpa49, stronger effect = lower value 1.01 | locus YNL250W, strain rad50, stronger effect = lower value 0.987 | locus YNL271C, strain bni1, stronger effect = lower value 0.992 | locus YNL298W, strain CLA4, stronger effect = lower value 0.989 | locus YNL307C, strain MCK1, stronger effect = lower value 1.01 | locus YNL322C, strain KRE1 (second series), stronger effect = lower value 1.02 | locus YNR049C, strain mso1, stronger effect = lower value 1.01 | locus YNR052C, strain pop2, stronger effect = lower value 0.985 | locus YOL012C, strain htz1 0.909 | locus YOL147C, strain pex11, stronger effect = lower value 0.995 | locus YOR001W, strain rrp6, stronger effect = lower value 1.02 | locus YOR061W, strain CKA2, stronger effect = lower value 0.967 | locus YOR069W, strain VPS5, stronger effect = lower value 1 | locus YOR070C, strain gyp1, stronger effect = lower value 0.999 | locus YOR080W, strain dia2, stronger effect = lower value 1.02 | locus YOR083W, strain WHI5, stronger effect = lower value 1.01 | locus YOR106W, strain vam3, stronger effect = lower value 1.01 | locus YOR136W, strain idh2, stronger effect = lower value 1 | locus YOR144C, strain elg1, stronger effect = lower value 0.988 | locus YOR184W, strain ser1, stronger effect = lower value 0.988 | locus YOR231W, strain MKK1, stronger effect = lower value 0.873 | locus YOR265W, strain rbl2, stronger effect = lower value 0.987 | locus YOR270C, strain vph1, stronger effect = lower value 1.03 | locus YOR290C, strain snf2, stronger effect = lower value 1.02 | locus YOR316C, strain cot1, stronger effect = lower value 0.994 | locus YPL051W, strain arl3, stronger effect = lower value 1.01 | locus YPL078C, strain atp4, stronger effect = lower value 1.01 | locus YPL106C, strain sse1, stronger effect = lower value 1.02 | locus YPL240C, strain hsp82, stronger effect = lower value 1 | locus YPL256C, strain CLN2, stronger effect = lower value 0.911 | locus YPR119W, strain clb2, stronger effect = lower value 0.993 | locus YPR141C, strain kar3, stronger effect = lower value 0.988 | locus YPR163C, strain tif3, stronger effect = lower value 1 | locus YPR167C, strain met16, stronger effect = lower value 0.989 | strain wtn01, stronger effect = lower value 1.03
0.995 (inactive) and 0.849 (active): locus YHR030C, strain SLT2, stronger effect = lower value
